How the values were obtained:
Test in all cases: DAPPL (digital affinity profiling via proximity ligation, sequencing); 10 mM Tris-HCl pH 7.5, 50 mM NaCl, 1 mM DTT, 4% glycerol, room temperature, 30 min; GST-TFs on glutathione beads, 16-mer random dsDNA library, 0.1% formaldehyde crosslink after washing; high values mean tight binding
[1] = target: T1, FLI1 (Homo sapiens, UniProt Q01543 1-452); conditions: protein: recombinant; tags: N-terminal GST; dsDNA, one strand shown
T1 sequence: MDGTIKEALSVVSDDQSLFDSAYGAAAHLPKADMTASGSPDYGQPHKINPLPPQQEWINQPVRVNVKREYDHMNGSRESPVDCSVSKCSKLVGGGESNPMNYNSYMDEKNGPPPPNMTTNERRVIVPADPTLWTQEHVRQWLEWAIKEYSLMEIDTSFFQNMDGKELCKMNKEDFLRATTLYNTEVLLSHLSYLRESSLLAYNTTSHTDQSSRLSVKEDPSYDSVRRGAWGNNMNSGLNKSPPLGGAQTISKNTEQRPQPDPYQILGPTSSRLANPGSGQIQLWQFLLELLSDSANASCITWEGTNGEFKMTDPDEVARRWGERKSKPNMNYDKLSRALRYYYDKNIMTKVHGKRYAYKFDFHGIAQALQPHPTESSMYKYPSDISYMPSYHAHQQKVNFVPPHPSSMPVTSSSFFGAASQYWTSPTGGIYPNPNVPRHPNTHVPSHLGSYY
Procedure, shortened: (§1)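 Each value of binding signal is a hexamer's read frequency for a factor divided by the same hexamer's frequency in the tag-only sample. Barcoded, bead-captured GST fusions of human transcription factors made in yeast were pooled with that sample and incubated with 200 nmole of a random double-stranded 16-mer DNA library in Tris/NaCl/DTT/glycerol buffer at room temperature for 30 min. Washing, 0.1% formaldehyde crosslinking, proximity ligation, PCR and Illumina NextSeq500 sequencing followed.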

[2] = target: T2, ELK1 (Homo sapiens, UniProt P19419 1-428); conditions: protein: recombinant; tags: N-terminal GST; dsDNA, one strand shown
T2 sequence: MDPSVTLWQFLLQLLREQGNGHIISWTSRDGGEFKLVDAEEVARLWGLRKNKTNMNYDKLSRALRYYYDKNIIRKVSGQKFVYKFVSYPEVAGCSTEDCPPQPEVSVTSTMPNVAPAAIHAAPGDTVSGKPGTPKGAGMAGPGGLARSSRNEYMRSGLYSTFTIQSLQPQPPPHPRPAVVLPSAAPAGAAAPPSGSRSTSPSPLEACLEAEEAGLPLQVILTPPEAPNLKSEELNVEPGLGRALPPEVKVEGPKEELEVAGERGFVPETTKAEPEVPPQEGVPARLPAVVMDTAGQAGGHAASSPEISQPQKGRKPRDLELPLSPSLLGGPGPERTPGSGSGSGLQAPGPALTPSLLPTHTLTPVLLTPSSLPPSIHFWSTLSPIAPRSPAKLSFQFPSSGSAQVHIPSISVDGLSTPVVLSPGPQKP
Procedure, shortened: as §1

[3] = target: T3, GABPA (Homo sapiens, UniProt Q06546 1-454); conditions: protein: recombinant; tags: N-terminal GST; dsDNA, one strand shown
T3 sequence: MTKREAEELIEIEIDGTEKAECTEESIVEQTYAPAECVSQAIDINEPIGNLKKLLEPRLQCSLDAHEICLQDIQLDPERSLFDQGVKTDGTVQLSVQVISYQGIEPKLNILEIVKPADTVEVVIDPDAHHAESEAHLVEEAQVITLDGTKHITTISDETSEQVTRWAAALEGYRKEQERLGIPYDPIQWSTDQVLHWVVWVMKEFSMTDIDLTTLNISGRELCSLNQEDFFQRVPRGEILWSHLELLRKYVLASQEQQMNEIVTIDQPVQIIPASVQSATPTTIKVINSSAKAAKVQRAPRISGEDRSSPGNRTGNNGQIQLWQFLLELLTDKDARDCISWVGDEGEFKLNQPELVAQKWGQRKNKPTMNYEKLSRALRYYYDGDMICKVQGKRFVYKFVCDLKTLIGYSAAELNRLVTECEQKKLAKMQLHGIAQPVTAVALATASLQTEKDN
Procedure, shortened: as §1

[4] = target: T4, ERG (Homo sapiens, UniProt P11308 1-479); conditions: protein: recombinant; tags: N-terminal GST; dsDNA, one strand shown
T4 sequence: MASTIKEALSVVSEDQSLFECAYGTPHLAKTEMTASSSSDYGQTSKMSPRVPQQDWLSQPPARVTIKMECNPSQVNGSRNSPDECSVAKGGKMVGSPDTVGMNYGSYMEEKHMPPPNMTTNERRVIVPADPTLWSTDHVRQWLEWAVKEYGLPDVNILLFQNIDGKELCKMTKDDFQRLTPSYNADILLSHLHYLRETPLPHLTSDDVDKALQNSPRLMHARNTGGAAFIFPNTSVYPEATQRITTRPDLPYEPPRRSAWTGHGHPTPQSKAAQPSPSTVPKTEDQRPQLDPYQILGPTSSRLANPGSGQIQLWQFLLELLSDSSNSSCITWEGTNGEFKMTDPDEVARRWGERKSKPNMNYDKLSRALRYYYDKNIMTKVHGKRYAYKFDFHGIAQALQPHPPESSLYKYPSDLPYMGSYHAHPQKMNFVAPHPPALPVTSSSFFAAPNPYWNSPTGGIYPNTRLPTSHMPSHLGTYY
Procedure, shortened: as §1

[5] = target: ELF1 (Homo sapiens, UniProt P32519 1-619); conditions: protein: recombinant; tags: N-terminal GST; dsDNA, one strand shown
ELF1, sequence (P32519 whole entry): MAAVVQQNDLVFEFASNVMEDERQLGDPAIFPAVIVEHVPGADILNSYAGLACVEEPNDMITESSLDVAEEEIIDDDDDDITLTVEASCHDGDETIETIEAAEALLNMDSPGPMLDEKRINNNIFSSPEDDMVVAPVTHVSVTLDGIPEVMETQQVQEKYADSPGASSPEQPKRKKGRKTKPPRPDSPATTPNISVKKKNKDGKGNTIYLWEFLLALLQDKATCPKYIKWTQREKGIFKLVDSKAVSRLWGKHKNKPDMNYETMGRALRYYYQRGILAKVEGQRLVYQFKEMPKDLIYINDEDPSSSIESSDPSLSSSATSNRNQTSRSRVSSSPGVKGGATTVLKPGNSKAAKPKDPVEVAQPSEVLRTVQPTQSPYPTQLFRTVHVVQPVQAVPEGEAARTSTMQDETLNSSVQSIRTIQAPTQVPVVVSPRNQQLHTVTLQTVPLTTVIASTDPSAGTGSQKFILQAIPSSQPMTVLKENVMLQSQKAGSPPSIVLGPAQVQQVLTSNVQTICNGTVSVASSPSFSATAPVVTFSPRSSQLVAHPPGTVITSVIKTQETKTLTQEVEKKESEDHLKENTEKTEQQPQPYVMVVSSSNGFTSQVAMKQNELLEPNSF
Procedure, shortened: as §1

[6] = target: T5, EHF (Homo sapiens, UniProt Q9NZC4 1-300); conditions: protein: recombinant; tags: N-terminal GST; dsDNA, one strand shown
T5 sequence: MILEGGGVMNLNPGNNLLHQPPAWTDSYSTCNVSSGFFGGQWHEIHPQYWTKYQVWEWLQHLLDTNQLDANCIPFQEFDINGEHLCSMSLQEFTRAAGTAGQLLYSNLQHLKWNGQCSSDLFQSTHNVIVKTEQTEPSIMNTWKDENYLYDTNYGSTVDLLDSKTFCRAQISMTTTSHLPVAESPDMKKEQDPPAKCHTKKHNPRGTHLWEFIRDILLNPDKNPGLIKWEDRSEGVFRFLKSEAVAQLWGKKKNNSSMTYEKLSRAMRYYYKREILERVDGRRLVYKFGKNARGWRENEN
Procedure, shortened: as §1

[7] = target: SPI1 (Homo sapiens, UniProt P17947 1-270); conditions: protein: recombinant; tags: N-terminal GST; dsDNA, one strand shown
Procedure, shortened: as §1

[8] = target: SPIB (Homo sapiens, UniProt Q01892 1-262); conditions: protein: recombinant; tags: N-terminal GST; dsDNA, one strand shown
SPIB, sequence (Q01892 whole entry): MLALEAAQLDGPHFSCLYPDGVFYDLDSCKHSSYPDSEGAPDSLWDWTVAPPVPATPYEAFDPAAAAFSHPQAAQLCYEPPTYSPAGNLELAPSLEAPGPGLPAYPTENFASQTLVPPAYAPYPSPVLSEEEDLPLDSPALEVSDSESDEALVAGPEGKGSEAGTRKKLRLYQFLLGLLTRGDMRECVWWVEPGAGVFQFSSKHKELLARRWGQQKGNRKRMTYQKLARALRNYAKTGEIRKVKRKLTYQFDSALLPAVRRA
Procedure, shortened: as §1

[9] = target: T6, ELK3 (Homo sapiens, UniProt P41970 1-407); conditions: protein: recombinant; tags: N-terminal GST; dsDNA, one strand shown
T6 sequence: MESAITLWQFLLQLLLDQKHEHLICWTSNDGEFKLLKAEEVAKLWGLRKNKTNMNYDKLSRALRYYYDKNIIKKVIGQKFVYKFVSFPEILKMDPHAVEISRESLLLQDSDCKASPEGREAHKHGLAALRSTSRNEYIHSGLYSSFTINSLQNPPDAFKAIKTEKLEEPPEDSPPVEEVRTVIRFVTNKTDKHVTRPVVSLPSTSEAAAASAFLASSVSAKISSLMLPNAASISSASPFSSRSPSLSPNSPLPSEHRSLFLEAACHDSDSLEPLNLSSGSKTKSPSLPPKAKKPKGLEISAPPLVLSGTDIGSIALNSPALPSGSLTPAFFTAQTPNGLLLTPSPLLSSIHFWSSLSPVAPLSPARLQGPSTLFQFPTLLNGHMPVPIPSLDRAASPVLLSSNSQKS
Procedure, shortened: as §1

[10] = target: T7, FEV (Homo sapiens, UniProt Q99581 1-238); conditions: protein: recombinant; tags: N-terminal GST; dsDNA, one strand shown
T7 sequence: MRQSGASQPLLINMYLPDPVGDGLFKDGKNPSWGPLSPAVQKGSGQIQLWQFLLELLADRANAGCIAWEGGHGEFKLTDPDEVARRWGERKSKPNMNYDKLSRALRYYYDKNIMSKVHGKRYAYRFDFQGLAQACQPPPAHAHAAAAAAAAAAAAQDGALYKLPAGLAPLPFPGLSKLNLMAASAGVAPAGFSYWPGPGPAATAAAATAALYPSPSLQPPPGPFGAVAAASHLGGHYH
Procedure, shortened: as §1

[11] = target: ETV5 (Homo sapiens, UniProt P41161 1-510); conditions: protein: recombinant; tags: N-terminal GST; dsDNA, one strand shown
ETV5, sequence (P41161 whole entry): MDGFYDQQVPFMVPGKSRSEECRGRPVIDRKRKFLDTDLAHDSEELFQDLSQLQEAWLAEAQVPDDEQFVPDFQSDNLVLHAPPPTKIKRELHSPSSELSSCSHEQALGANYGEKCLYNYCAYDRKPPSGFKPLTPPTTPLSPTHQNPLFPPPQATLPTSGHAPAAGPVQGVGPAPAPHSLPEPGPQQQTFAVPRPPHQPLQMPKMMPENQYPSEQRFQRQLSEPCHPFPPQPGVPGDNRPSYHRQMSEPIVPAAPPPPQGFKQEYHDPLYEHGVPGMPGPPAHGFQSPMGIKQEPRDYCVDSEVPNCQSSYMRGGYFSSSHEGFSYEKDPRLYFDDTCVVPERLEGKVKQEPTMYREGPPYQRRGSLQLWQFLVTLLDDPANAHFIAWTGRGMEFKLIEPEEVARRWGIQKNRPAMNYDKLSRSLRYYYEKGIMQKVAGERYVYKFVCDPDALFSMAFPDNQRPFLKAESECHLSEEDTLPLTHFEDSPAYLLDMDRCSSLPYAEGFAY
Procedure, shortened: as §1

[12] = target: HSF1 (Homo sapiens, UniProt Q00613 1-529); conditions: protein: recombinant; tags: N-terminal GST; chain copies: 3; dsDNA, one strand shown
HSF1, sequence (Q00613 whole entry): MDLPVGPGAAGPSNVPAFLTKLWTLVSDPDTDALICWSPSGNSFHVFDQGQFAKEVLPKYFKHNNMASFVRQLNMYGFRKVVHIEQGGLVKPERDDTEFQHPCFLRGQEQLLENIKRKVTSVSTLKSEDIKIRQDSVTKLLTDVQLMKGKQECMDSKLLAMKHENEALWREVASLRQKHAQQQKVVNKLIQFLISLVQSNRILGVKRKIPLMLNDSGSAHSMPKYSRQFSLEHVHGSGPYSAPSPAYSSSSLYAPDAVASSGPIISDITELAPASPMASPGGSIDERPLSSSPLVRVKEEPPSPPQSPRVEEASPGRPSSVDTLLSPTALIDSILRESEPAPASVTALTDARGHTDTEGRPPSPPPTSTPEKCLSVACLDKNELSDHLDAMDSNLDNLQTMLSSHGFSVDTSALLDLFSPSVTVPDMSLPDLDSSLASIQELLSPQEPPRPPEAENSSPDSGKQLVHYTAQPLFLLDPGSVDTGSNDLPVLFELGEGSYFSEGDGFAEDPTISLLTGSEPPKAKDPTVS
Procedure, shortened: as §1

[13] = target: T8, SPIC (Homo sapiens, UniProt Q8N5J4 1-248); conditions: protein: recombinant; tags: N-terminal GST; dsDNA, one strand shown
T8 sequence: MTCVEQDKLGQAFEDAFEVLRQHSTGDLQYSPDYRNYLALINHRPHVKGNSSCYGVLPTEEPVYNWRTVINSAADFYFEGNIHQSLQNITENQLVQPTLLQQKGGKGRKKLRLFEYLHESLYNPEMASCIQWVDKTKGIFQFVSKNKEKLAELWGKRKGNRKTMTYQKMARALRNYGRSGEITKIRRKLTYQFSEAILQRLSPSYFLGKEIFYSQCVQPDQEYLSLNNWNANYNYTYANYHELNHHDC
Procedure, shortened: as §1

[14] = target: ELF4 (Homo sapiens, UniProt Q99607 1-663); conditions: protein: recombinant; tags: N-terminal GST; dsDNA, one strand shown
ELF4, sequence (Q99607 whole entry): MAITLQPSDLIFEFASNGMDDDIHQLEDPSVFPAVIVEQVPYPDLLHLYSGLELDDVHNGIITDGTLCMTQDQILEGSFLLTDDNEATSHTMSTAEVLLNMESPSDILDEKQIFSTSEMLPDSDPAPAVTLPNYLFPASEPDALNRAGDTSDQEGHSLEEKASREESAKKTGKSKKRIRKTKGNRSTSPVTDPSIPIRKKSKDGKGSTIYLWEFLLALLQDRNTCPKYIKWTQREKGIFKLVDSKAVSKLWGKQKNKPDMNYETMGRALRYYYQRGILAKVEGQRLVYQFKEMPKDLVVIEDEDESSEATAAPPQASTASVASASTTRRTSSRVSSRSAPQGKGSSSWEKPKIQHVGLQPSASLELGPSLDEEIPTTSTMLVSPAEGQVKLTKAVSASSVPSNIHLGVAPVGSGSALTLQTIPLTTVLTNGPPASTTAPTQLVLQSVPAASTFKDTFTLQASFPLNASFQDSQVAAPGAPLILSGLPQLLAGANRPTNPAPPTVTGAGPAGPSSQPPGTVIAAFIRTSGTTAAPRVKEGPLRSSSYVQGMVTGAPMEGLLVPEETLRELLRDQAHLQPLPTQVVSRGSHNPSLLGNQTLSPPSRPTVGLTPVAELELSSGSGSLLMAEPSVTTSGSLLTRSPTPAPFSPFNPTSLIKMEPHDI
Procedure, shortened: as §1

[15] = target: T9, ELK4 (Homo sapiens, UniProt P28324-2 1-405); conditions: protein: recombinant; tags: N-terminal GST; dsDNA, one strand shown
T9 sequence: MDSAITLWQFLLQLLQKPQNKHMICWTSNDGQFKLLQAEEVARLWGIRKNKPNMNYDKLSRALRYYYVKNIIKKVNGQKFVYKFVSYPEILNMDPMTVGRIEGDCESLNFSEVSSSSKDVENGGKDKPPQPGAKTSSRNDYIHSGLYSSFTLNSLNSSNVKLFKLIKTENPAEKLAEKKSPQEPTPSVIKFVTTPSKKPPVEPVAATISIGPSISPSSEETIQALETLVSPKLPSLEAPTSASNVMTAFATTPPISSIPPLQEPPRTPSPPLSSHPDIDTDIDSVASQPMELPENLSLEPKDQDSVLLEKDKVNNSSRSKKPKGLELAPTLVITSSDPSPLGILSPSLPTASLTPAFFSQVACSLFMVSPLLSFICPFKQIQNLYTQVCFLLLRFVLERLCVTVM
Procedure, shortened: as §1

[16] = target: T10, ETV2 (Homo sapiens, UniProt O00321 1-342); conditions: protein: recombinant; tags: N-terminal GST; dsDNA, one strand shown
T10 sequence: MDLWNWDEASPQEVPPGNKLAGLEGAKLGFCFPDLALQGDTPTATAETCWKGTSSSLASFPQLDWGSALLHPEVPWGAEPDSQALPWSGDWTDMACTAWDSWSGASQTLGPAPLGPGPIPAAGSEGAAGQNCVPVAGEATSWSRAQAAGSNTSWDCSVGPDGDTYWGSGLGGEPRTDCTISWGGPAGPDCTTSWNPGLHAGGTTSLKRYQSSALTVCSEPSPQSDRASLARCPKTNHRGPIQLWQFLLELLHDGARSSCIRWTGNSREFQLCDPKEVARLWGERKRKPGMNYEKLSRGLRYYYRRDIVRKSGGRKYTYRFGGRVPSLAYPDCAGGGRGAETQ
Procedure, shortened: as §1

[17] = target: T11, ELF3 (Homo sapiens, UniProt P78545 1-371); conditions: protein: recombinant; tags: N-terminal GST; dsDNA, one strand shown
T11 sequence: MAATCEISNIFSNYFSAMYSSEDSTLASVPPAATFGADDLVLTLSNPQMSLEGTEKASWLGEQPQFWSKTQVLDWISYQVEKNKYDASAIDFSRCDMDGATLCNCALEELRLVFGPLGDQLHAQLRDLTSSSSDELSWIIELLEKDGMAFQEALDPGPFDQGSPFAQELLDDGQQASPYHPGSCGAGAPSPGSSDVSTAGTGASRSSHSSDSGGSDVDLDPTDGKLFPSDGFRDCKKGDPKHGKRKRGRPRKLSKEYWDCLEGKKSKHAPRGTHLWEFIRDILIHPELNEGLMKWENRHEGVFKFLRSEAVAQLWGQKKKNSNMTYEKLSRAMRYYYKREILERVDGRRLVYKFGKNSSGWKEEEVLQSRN
Procedure, shortened: as §1

[18] = target: CRX (Homo sapiens, UniProt O43186 1-299); conditions: protein: recombinant; tags: N-terminal GST; dsDNA, one strand shown
CRX, sequence (O43186 whole entry): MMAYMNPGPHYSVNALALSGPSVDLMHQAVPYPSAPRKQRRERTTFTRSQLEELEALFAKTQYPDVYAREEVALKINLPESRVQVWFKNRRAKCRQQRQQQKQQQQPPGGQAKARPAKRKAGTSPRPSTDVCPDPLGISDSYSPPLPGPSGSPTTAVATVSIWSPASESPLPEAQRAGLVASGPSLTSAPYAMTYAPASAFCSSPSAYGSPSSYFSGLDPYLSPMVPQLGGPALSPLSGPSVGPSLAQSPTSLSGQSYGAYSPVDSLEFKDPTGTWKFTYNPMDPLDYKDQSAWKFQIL
Procedure, shortened: as §1

[19] = target: ETV1 (Homo sapiens, UniProt P50549 1-477); conditions: protein: recombinant; tags: N-terminal GST; dsDNA, one strand shown
ETV1, sequence (P50549 whole entry): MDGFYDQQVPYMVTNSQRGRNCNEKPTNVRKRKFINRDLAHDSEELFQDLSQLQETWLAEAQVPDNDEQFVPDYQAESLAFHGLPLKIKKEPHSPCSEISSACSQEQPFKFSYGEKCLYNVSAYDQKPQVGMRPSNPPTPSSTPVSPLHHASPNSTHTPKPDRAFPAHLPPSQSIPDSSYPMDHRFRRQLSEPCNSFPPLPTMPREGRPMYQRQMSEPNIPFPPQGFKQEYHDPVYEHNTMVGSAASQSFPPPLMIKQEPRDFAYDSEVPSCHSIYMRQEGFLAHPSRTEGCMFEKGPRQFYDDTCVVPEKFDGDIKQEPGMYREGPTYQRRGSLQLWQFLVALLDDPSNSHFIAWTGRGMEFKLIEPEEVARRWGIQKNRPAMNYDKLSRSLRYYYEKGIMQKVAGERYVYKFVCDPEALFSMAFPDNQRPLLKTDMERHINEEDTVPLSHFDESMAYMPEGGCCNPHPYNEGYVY
Procedure, shortened: as §1

## TTAACG
[1]
  binding signal: 1.12 fold enrichment (6-mer frequency, TF over GST control)
[2]
  binding signal: 1.17 fold enrichment (6-mer frequency, TF over GST control)
[3]
  binding signal: 1.21 fold enrichment (6-mer frequency, TF over GST control)
[4]
  binding signal: 1.17 fold enrichment (6-mer frequency, TF over GST control)
[5]
  binding signal: 1.23 fold enrichment (6-mer frequency, TF over GST control)
[6]
  binding signal: 1.15 fold enrichment (6-mer frequency, TF over GST control)
[7]
  binding signal: 1.26 fold enrichment (6-mer frequency, TF over GST control)
[8]
  binding signal: 1.26 fold enrichment (6-mer frequency, TF over GST control)
[9]
  binding signal: 1.32 fold enrichment (6-mer frequency, TF over GST control)
[10]
  binding signal: 1.13 fold enrichment (6-mer frequency, TF over GST control)
[11]
  binding signal: 1.22 fold enrichment (6-mer frequency, TF over GST control)
[12]
  binding signal: 1.73 fold enrichment (6-mer frequency, TF over GST control)
[13]
  binding signal: 1.11 fold enrichment (6-mer frequency, TF over GST control)
[14]
  binding signal: 1.15 fold enrichment (6-mer frequency, TF over GST control)
[15]
  binding signal: 1.17 fold enrichment (6-mer frequency, TF over GST control)
[16]
  binding signal: 1.17 fold enrichment (6-mer frequency, TF over GST control)
[17]
  binding signal: 1.27 fold enrichment (6-mer frequency, TF over GST control)
[18]
  binding signal: 2.66 fold enrichment (6-mer frequency, TF over GST control)
[19]
  binding signal: 1.19 fold enrichment (6-mer frequency, TF over GST control)

— paper PMC7862700, “An all-to-all approach to the identification of sequence-specific readers for epigenetic DNA modifications on cytosine”
